Autofluor counter: counter-screen for toxin protease inhibitors: compound fluorescence. compound autofluorescence counterscreen, microsphere flow cytometry; hits give high values. fluorescence intensity (test concentration not listed). hit rate 3.1% among 360,000; in the data active = fluorescence intensity above about 16000; inconclusive = no clear call, values can overlap the other calls
BoNT-F LC inh: inhibitors of Botulinum neurotoxin F light chain protease; AID 588497; hit rate 0.22% among 360,000; Multiplex microsphere protease cleavage assay, flow cytometry; inhibition, % at 10 µM; in the data active = inhibition above about 35%, passing the limit was not always enough; inconclusive = no clear call, values can overlap the other calls; note: plate controls were buffer without enzyme for full effect and enzyme alone for no effect
BoNT A protease: inhibitors of Botulinum neurotoxin A light chain protease; multiplex microsphere protease substrate cleavage, flow cytometry; inhibition, % at 10 µM; hit rate 0.17% among 360,000; AID 588499; note: plate controls were buffer without enzyme for full effect and enzyme alone for no effect
Anthrax LF inh2: inhibitors of Bacillus anthracis lethal factor protease | P15917 | multiplex microsphere protease cleavage assay, LF | inhibition, % at 10 µM | hit rate 0.12% among 360,000 | AID 588501; note: plate controls were buffer without enzyme for full effect and enzyme alone for no effect
Target sequence (P15917 whole entry, looked up): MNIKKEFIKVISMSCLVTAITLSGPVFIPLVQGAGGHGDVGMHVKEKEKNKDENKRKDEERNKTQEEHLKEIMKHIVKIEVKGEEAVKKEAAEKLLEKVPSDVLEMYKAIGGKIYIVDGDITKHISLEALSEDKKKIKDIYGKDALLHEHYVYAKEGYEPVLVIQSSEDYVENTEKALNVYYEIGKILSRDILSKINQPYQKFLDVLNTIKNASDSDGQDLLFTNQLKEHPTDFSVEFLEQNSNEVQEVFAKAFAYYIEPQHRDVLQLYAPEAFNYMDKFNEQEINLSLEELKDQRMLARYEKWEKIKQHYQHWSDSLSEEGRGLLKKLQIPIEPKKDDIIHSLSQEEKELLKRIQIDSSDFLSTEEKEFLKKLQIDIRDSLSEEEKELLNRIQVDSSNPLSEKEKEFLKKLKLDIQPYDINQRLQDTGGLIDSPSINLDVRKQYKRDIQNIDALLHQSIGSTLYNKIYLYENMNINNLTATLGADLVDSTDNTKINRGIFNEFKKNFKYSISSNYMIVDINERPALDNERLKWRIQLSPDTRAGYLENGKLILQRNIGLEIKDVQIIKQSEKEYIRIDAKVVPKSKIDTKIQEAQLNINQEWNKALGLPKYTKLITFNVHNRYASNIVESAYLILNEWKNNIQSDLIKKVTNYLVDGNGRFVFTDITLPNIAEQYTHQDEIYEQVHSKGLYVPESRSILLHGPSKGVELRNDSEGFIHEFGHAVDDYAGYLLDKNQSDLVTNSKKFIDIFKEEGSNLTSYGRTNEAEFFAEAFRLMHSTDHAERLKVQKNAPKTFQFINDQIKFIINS
TcdB inh: inhibitors of Clostridioides difficile toxin B glycohydrolase. P18177. TcdB glycohydrolase enzymatic assay, plate reader. inhibition, % at 9.99 µM. hit rate 0.24% among 350,000. AID 652162; in the data active = inhibition above about 10%
Numbers without * were called inactive; ? = inconclusive; nt = no result shown. This excerpt belongs to a sample that is enriched for hits. Cut-off read from the data, not from the text of the source, unless noted: active = inhibition above about 30%; inconclusive = no clear call, values can overlap the other calls; inactive = below that.

SMILES | Autofluor counter | BoNT-F LC inh | BoNT A protease | Anthrax LF inh2 | TcdB inh
O=C(O)c1cc(Cl)ccc1NC(=O)C1CCCO1 (stereo unspecified) | 9580 | -9 | 0 | 3 | 6
C[C@@H]1CN([C@H](C)CO)C(=O)c2cc(NS(C)(=O)=O)ccc2O[C@@H]1CN(C)Cc1ccc(C(=O)O)cc1 | nt | nt | nt | nt | 0
C=CCn1c(SCC(=O)O)nnc1-c1ccccc1 | 22122* | 0 | 0 | -6 | nt
N#C[C@H]1[C@H](c2ccc(C3=CCCCC3)cc2)[C@@H](CO)N1C(=O)NC1CCCCC1 | nt | nt | nt | nt | -2
CCOC(=O)N1CCN(Cc2ccccc2F)CC1 | 20462* | 0 | -1 | 1 | 1
CSc1ccccc1C(=O)Nc1ccc(C)c(C)c1 | 16135* | 1 | ? | -9 | nt
C/C=C/c1cnc2c(c1)C(=O)N([C@H](C)CO)C[C@H](C)[C@@H](CN(C)C(=O)NC1CCCCC1)O2 | nt | nt | nt | nt | -1
CCCCCCn1c(SCC(=O)Nc2cc(C)on2)nc2ccccc2c1=O | 16827* | -1 | -2 | -3 | nt
CCOC(=O)c1cnc(-n2nc(C)cc2C)nc1Nc1cccc(C(=O)O)c1 | 21795* | 3 | 1 | 1 | nt
CCCCCCCCN1C(=O)C(O)=C(C(C)=O)C1c1ccccn1 (stereo unspecified) | 31940* | -45 | -26 | -5 | nt
CCOC(=O)c1cnc(-n2nc(C)cc2C)nc1Nc1ccc(C)cc1 | ? | -6 | ? | -12 | nt
COc1cccc(CSc2nnc(C(F)(F)F)n2Cc2ccc(F)cc2)c1 | 22093* | 5 | 3 | -1 | 1
CCCNC(=O)c1ccccc1NC(=O)COc1ccc(OC)cc1 | 19742* | 0 | -1 | 0 | nt
O=S(=O)(NC[C@H]1CC[C@@H]2NC[C@@H]2O1)c1ccccc1F | nt | nt | nt | nt | -1
CC(=O)Nc1ccc(S(=O)(=O)N2CCN(S(=O)(=O)c3ccc(NC(C)=O)cc3)CC2)cc1 | 3611 | 0 | 0 | 7 | 1
O=C(NCCCN1CCOCC1)c1ccc(CNS(=O)(=O)c2ccc(F)cc2)cc1 | 16290* | 0 | ? | 2 | nt
C[C@@H]1CN([C@@H](C)CO)C(=O)c2cccc(NS(=O)(=O)c3cn(C)cn3)c2O[C@H]1CN(C)Cc1ccc(C(=O)O)cc1 | nt | nt | nt | nt | 0
O=[N+]([O-])c1cnccc1-n1nnc2ccccc21 | 4081 | 5 | 1 | 6 | 1
Cc1cccc(NC(=O)c2ccccc2-c2ccccc2)c1 | 3287 | 4 | 1 | -9 | 0
COCC#Cc1ccc2c(c1)O[C@@H](CN(C)S(=O)(=O)c1ccc(F)cc1)[C@H](C)CN([C@H](C)CO)S2(=O)=O | nt | nt | nt | nt | 0
O=C1CC(c2ccccc2)n2ncnc2N1 (stereo unspecified) | 21144* | -3 | ? | -1 | nt
CN(C)C=Nc1c(Br)cc(Br)c2nonc12 | 10842 | ? | 71* | 6 | nt
COc1ccccc1N1CCN(C(c2cccs2)C(C)NS(=O)(=O)c2ccccc2)CC1 (stereo unspecified) | 4879 | -10 | -1 | -2 | -2
CC(=O)N1[C@H](C(=O)NCc2ccccc2Cl)[C@@H](CO)[C@@H]2Cn3c(ccc(-c4ccncc4)c3=O)[C@@H]21 | nt | nt | nt | nt | 0
C[C@@H]1CCCCO[C@@H](CN(C)C(=O)Nc2cccc3ccccc23)[C@H](C)CN([C@@H](C)CO)C(=O)c2cc(NC(=O)NC3CCCCC3)ccc2O1 | nt | nt | nt | nt | -1
SMILES | Autofluor counter | BoNT-F LC inh | BoNT A protease | Anthrax LF inh2 | TcdB inh
COC(=O)C1=C(C)N=C2SCCC(=O)N2C1c1ccc(OC(=O)c2ccco2)cc1 (stereo unspecified) | 2398 | -2 | -1 | -6 | nt
Cc1ccc(-c2nc3cc(NS(=O)(=O)c4ccc(C)cc4)ccc3o2)cc1 | 20631* | 5 | 7 | -8 | nt
Cc1ccn(-c2n[nH]c(C)c2[N+](=O)[O-])n1 | 4932 | -5 | -2 | 3 | 0
CC(C)(C)c1ccc(-c2nc3c(C#N)c(-c4ccc5c(c4)OCO5)ccn3n2)cc1 | 20531* | -4 | -1 | 0 | nt
Cc1ccc(/C=N\Nc2cn[nH]c(=O)c2Cl)cc1 | 23558* | -5 | 1 | -1 | nt
C[C@H]1CN([C@@H](C)CO)C(=O)c2cc(NC(=O)CCCN(C)C)ccc2O[C@H]1CN(C)CC1CCCCC1 | nt | nt | nt | nt | -2
CN(C)C(=O)[C@@]1(Cc2ccccc2N=[N+]=[N-])N=C(c2ccc(OCCCO)cc2)O[C@H]1c1ccccc1N=[N+]=[N-] | nt | nt | nt | nt | 0
CCCNC(=O)Nc1ccc2c(c1)C(=O)N(C)C[C@@H](OC)[C@H](C)CN(Cc1cccnc1)[C@@H](C)CO2 | nt | nt | nt | nt | -17
